Records with an inconclusive call do not appear. Activity calls are given as the source filed them. Rule for the calls: active = hit-call score of the fitted dose curve at least 0.9, where 1 is the maximum; inconclusive = response in the unintended direction; inactive = score below 0.9.

Read-out in the assay: organic anion transporter (SLCO1B1), SLCO1B1 (gene 10599)
The assay can be described thus: CLD_SLCO1B1_6hr: CellzDirect (CLD) Gene Expression Assay for organic anion transporter (SLCO1B1) at 6 hours (AID 2283668).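 Note: active means mRNA induction above DMSO baseline.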 The procedure:
CLD_6hr is a cell-based, multiplexed-readout assay that uses hepatocyte, a human liver primary cell, with measurements taken at 6 hours after chemical dosing in a 96-well plate.CLD_SLCO1B1_6hr is one of 16 assay component(s) measured or calculated from the CLD_6hr assay. It is designed to make measurements of mRNA induction, a form of inducible reporter, as detected with chemiluminescence signals by Quantitative Nuclease Protection Assay (qNPA) technology.Data from the assay component CLD_SLCO1B1_6hr was analyzed at the endpoint, CLD_SLCO1B1_6hr, in the positive analysis fitting direction relative to DMSO as the negative control and baseline of activity. Using a type of inducible reporter, gain-of-signal activity can be used to understand changes in the reporter gene as they relate to the gene SLCO1B1. Furthermore, this assay endpoint can be referred to as a primary readout. To generalize the intended target to other relatable targets, this assay endpoint is annotated to the transporter intended target family, where subfamily is organic anion transporter.
Human hepatocyte cultures were treated daily for two consecutive days with fresh dosing solutions containing appropriate concentrations of the 320 ToxCast chemicals (chemical identities were blinded to CellzDirect and other ToxCast collaborators), vehicle control (0.2% DMSO), and positive control inducers as summarized in Table 1. Due to the large number of treatment groups and chemicals examined, the ToxCast chemicals were divided into two groups (spanning two independent cultures of hepatocytes from separate donor preparations (Hu778: ToxCast plates 1 and 2; Hu776: ToxCast plates 3 and 4). Each preparation of human hepatocyte cultures was treated with respective vehicle control, medium only control, set of six positive controls/reference chemicals for the five hepatic receptor pathways, and a subset of eight of the ToxCast chemicals (indoxacarb, pyrithiobac-sodium, norflurazon, cyhalofop-butyl, methomyl, thiram, acetochlor, and propiconazole). These replicate data, coupled with internal replicates designed within the blinded ToxCast chemical library, provided additional data to evaluate interindividual differences between hepatocyte preparations and their potential impact on chemical profiles.Cell morphology and integrity were evaluated using phase-contrast microscopy as an indicator of hepatocyte cell health (Tyson & Green, 1987). Cultures for each treatment group (i.e., media, vehicle [0.2% DMSO], positive control inducers [multiple concentrations], and the ToxCast chemicals [multiple concentrations]) were observed and cell morphology was assessed relative to vehicle control cultures at each harvest time point (0, 6, 24, or 48 h). […] Images were evaluated at the conclusion of the study to assess changes in cell integrity and account for the effects of chemical exposure on uncharacteristic changes in concentration-dependent gene expression profiles. The results from these determinations of apparent cytotoxicity were annotated (yes/no) alongside the corresponding qNPA data for reference.At the conclusion of each treatment period, hepatocyte cultures (96-well) were washed with 1 volume of HBSS, lysed by addition of 25 ul ArrayPlate lysis buffer (HTG, Tucson, AZ), and 70 ul/well of Denaturation Oil, denatured by incubation at 95C for 10 min, and frozen at approximately -70C until analysis by nuclease protection assay (qNPA) (Roberts et al., 2007). For qNPA analysis, cell lysates were thawed at 50C for approximately 30 min, qNPA probes were added, and samples were incubated at 95C for 10 min to begin the detection process by denaturing the target RNA, dissociating the duplexes and secondary structure hybridization. At the conclusion of the hybridization period, S1 nuclease reagent was added to each sample to digest all nonprotected nucleotides at 50C for 60-90 min. […]
Turning to `CC1(C)C(C=C(Cl)Cl)C1C(=O)OC(C#N)c1cccc(Oc2ccccc2)c1` (stereo not drawn), the call was inactive.
For `CC(C)N1C(=O)c2ccccc2NS1(=O)=O` the value was “inactive”; for `C=CCOC(=O)C(C)(C)OC(=O)c1cc(-n2c(=O)cc(C(F)(F)F)n(C)c2=O)ccc1Cl`, “inactive”; for `Clc1nc(Cl)nc(Nc2ccccc2Cl)n1`, “inactive”.
The result for `CS(=O)(=O)c1cc(C(F)(F)F)ccc1C(=O)c1cnoc1C1CC1` reads “inactive”; that for `COCC(C)N(C(=O)CCl)c1c(C)csc1C` (stereo not drawn), “inactive”.
The result for `CCCCOCN(C(=O)CCl)c1c(CC)cccc1CC` reads “inactive”.
Turning to `CO/N=C(/C1=NOCCO1)c1ccccc1Oc1ncnc(Oc2ccccc2Cl)c1F`, the compound was called inactive.
Turning to `CCCCC(O)(Cn1cncn1)c1ccc(Cl)cc1Cl` (stereo not drawn), the compound was classed as inactive.
For `OC(c1ccc(Cl)cc1)(c1ccc(Cl)cc1)C(Cl)(Cl)Cl` the value was “inactive”.
For `CN=C=S` the value was “inactive”; for `COCC(=O)N(c1c(C)cccc1C)C(C)C(=O)OC` (stereo not drawn), “inactive”; for `CCCN(CC)CC1COC2(CCC(C(C)(C)C)CC2)O1` (stereo not drawn), “inactive”.
On to `CC1(C)CCC(=Cc2ccc(Cl)cc2)C1(O)Cn1cncn1` (stereo not drawn), for which the result was inactive.
For the compound `CCOc1nc(F)cc2nc(S(=O)(=O)Nc3c(Cl)cccc3Cl)nn12`, the outcome was inactive.
For `COC(=O)c1c(C(F)F)nc(C(F)(F)F)c(C2=NCCS2)c1CC(C)C` the value was “inactive”; for `O=P(O)(O)CCCl`, “inactive”; for `COCc1cnc(C2=NC(C)(C(C)C)C(=O)N2)c(C(=O)O)c1` (stereo not drawn), “inactive”.
`O=c1n(Cl)c(=O)n(Cl)c(=O)n1Cl`: the compound was classed as inactive.
For `CCOC(=O)C(C)OC(=O)c1cc(Oc2ccc(C(F)(F)F)cc2Cl)ccc1[N+](=O)[O-]` (stereo not drawn) the value was “inactive”; for `COc1cc(OC)nc(NC(=O)NS(=O)(=O)c2ncccc2OCC(F)(F)F)n1`, “inactive”; for `Nc1c(Cl)c(F)nc(OCC(=O)O)c1Cl`, “inactive”.
For `CC(C)C1(C)N=C(c2ncccc2C(=O)O)NC1=O` (stereo not drawn) the value was “inactive”.
Regarding `CCCCC(C#N)(Cn1cncn1)c1ccc(Cl)cc1` (stereo not drawn), the call was inactive.
Consider `COP(=O)(OC)O/C(C)=C/C(=O)N(C)C`, for which the result was inactive.
`Clc1cccc(C(Cl)(Cl)Cl)n1`: the result was inactive.
The result for `Cc1ccc(N=CN(C)C=Nc2ccc(C)cc2C)c(C)c1` reads “inactive”; that for `CCN(CC)c1nc(C)cc(OP(=S)(OC)OC)n1`, “inactive”.
Consider `N#Cc1c(Cl)cccc1Cl`, for which the compound was called inactive.
The result for `CCCC(=NOCC)C1=C(O)CC(CC(C)SCC)CC1=O` (stereo not drawn) reads “inactive”; that for `CSC(=O)c1c(C(F)F)nc(C(F)(F)F)c(C(=O)SC)c1CC(C)C`, “inactive”; that for `CCOP(=O)(OCC)Oc1nc(Cl)c(Cl)cc1Cl`, “inactive”.
The result for `CCNC(=O)NC(=O)C(C#N)=NOC` reads “inactive”.
